Data taken from paper PMC4336329 (PLoS ONE, 2015).
About 14,000 (4.5%) of roughly 310,000 compounds showed an effect of 50% or more. Effects have a minus sign here. The list comes from a sample in which strong results are over-represented; it also holds similar structures and randomly drawn compounds.

biological target: human ether-à-go-go-related gene (hERG) potassium channel (human, UniProt Q12809); assay: primary screen, population patch clamp on CHO cells stably expressing hERG; higher = less effect of the substance
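Also: peak tail current of the secondary pulse compared with the same well before compound.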

Chain of human ether-à-go-go-related gene (hERG) potassium channel (Q12809 whole entry, looked up): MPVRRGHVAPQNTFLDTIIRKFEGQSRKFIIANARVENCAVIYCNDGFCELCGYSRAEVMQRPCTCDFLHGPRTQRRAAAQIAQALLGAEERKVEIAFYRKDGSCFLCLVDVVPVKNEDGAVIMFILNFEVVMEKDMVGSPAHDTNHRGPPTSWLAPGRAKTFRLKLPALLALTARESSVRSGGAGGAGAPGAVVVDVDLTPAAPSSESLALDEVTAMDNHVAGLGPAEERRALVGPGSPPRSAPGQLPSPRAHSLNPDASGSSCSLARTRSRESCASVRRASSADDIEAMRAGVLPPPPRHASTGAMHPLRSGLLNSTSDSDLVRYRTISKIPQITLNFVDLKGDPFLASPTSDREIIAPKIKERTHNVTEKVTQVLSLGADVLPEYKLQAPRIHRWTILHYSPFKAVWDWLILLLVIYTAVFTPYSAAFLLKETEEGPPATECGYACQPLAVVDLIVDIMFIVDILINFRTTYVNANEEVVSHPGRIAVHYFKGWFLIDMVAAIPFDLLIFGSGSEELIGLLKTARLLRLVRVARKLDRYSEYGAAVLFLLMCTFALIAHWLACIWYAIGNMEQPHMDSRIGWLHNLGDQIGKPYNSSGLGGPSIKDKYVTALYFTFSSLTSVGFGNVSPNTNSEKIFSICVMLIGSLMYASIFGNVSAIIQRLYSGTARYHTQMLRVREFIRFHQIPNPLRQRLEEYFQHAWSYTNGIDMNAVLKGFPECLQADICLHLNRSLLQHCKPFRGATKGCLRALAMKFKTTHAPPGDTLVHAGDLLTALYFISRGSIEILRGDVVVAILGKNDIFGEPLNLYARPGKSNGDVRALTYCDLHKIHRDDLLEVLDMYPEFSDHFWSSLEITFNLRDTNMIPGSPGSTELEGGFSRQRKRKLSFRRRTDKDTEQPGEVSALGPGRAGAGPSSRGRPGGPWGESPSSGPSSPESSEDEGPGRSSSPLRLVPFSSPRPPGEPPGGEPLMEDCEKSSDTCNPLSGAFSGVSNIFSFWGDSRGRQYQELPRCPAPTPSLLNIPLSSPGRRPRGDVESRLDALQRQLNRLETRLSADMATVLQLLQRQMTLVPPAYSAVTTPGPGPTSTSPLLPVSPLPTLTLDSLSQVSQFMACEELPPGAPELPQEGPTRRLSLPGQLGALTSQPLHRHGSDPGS

| Compound | hERG current change (%, negative = inhibition) at 10uM [%] |
| --- | --- |
| CCN1CCN(C(=O)c2ccc(Cl)c(S(=O)(=O)N3CCCCCC3)c2)CC1.Cl | -60.9 |
| COc1ccc(/C(C)=N/NC(=O)c2ccccc2OCc2ccccc2)c(OC)c1 | 11.2 |
| CC(=O)N1CCN(CC(=O)Nc2ccc([N+](=O)[O-])cc2Br)CC1 | -75.3 |
| Cc1cc(C)c2cc(CN(Cc3cccnc3)C(=O)c3ccc(F)cc3)c(Cl)nc2c1 | -64.7 |
| CNC(=O)c1cc(-c2ccc(Cl)cc2)n(-c2ccccc2)n1 | 4.41 |
| CCCCN1C(=O)C(=O)N(CC(=O)N2CCc3ccccc32)C1=O | 5.05 |
| CCN(CC)c1ccc(NC(=O)CCc2nnc3ccc(N4CCCCC4)nn23)c(C)c1 | -12.8 |
| CC/C(=N\O)c1ccc(OC)c(OC)c1 | 21.1 |
| Cc1cccc(NC(=O)CN2C(=O)COc3ccc(Cl)cc32)c1C | 8.74 |
| Fc1ccc(Cn2nnnc2CN2CCN(C3CCCC3)CC2)cc1 | -49.1 |
| CCCCNC(=S)N/N=C/c1ccccc1F | 2.81 |
| CCOC(=O)c1c(NC(=O)CSc2nnc3c(n2)[nH]c2ccccc23)sc2c1CCN(C)C2 | -6.08 |
| O=[N+]([O-])c1ccc(N2CCN(c3ccccc3)CC2)nc1 | 4.96 |
| CCOC(=O)CSCC(=O)Nc1cc(C)ccc1C | 0.851 |
| CCN(CC(=O)NCc1ccc(Cl)cc1)C(=O)CCc1ccccc1 | -58.7 |
| O=C(CN1CCC(C(=O)c2ccc(Cl)cc2)CC1)Nc1ccc2c(c1)OCCO2 | -44.9 |
| CSc1ccc(Cn2nnc(C(=O)NCc3ccccc3)c2N)cc1 | -0.141 |
| Cc1ccc(NC(=O)C2CCN(S(=O)(=O)c3ccc4c(c3)NC(=O)C(C)S4)CC2)c(C)c1 (stereo not shown) | -3.06 |
| COC(=O)c1c(C)oc2ccc(NS(=O)(=O)c3cccs3)cc12 | -2.42 |
| C=CCn1c(N/N=C/c2ccc(O)cc2)nc2ccccc2c1=O | -17.9 |
| Br.O=C(c1ccc(Br)cc1)c1sc(N2CCOCC2)nc1-c1ccccc1 | -1.44 |
| CCN1CCN(Cc2cccc(Oc3ccc(Cl)cc3)c2)CC1 | -56.9 |
| Cc1ccc(C(=O)c2c3ccccc3[n+]([O-])n2CCC(N)=O)cc1 | -5.98 |
| Cc1c(C(=O)OC(C)C)sc(NC(=O)c2cccnc2)c1C#N | 18.3 |
| COc1ccc(C2C(C(=O)N3CCN(c4ccccn4)CC3)CCC(=O)N2c2ccc(OC)cc2)cc1 (stereo not shown) | -47.3 |
| O=c1c2c(-c3ccc([N+](=O)[O-])cc3)csc2nc2n1CCC2 | -77.6 |
| CC(C)CC(=O)Nc1ccc(Cc2ccncc2)cc1 | 10.1 |
| COCCNC(=O)c1cc(-c2ccccc2)nn1CC1CC(c2cccc([N+](=O)[O-])c2)=NO1 (stereo not shown) | -50.6 |

| Compound | hERG current change (%, negative = inhibition) at 10uM [%] |
| --- | --- |
| NNC(=O)CSc1nc(-c2ccccc2)cn1-c1ccccc1 | -0.037 |
| O=C(/C=C/c1ccccc1)N(Cc1cccc(Cl)c1)C1CCS(=O)(=O)C1 (stereo not shown) | -25.6 |
| O=C(C1CCCO1)N1CCN(C(=S)Nc2ccc(Cl)c(Cl)c2)CC1 (stereo not shown) | -30.2 |
| COCC(C)N1CCC(Oc2cccc(C(=O)NCCc3ccccc3)c2)CC1 (stereo not shown) | -66.3 |
| CCOC(=O)NNc1ccccc1 | 6.88 |
| CCCn1c(=N)n(CC(O)COc2cccc(C)c2)c2ccccc21.Cl (stereo not shown) | -71.3 |
| CC1(C)CC2(CC(c3ccccc3)Oc3cc(O)ccc32)NC(=O)N1 (stereo not shown) | 3.54 |
| Cn1ncc(C(=O)Nc2ccc(OC(F)(F)F)cc2)c1-n1cccc1 | -81.3 |
| CC(=O)N(Cc1ccco1)Cc1cc2cccc(C)c2n2nnnc12 | -3.36 |
| CCOC(=O)c1cnc(SCC(=O)NCc2ccco2)nc1N | -14.5 |
| CN1CCCN(c2ccc([N+](=O)[O-])cc2)CC1 | -66 |
| CCCOC(=O)c1ccc(NC(=O)COC)cc1 | 1.07 |
| CCOC(=O)N1CCc2c(sc(NC(=O)CCS(=O)(=O)c3ccccc3)c2C(N)=O)C1 | -10.8 |
| O=C1CN(C(=O)c2cccc(F)c2)C(c2ccc(F)cc2)c2cc(F)ccc2N1 (stereo not shown) | -15.4 |
| Cc1ccccc1-n1nnnc1SCC(=O)Nc1ccc(N2CCN(C)CC2)cc1 | -35.8 |
| C1CCC(OCCN2CCN(CCOC3CCCCC3)CC2)CC1 | -37.1 |
| COc1ccc(C)cc1NC(=O)COC(=O)C1CC1 | 6.16 |
| COc1ccc(C(=S)N2CCOCC2)cc1OS(=O)(=O)c1ccc(Br)cc1 | -70 |
| CN1CCN(C(=O)C2(NC(=O)NCc3ccccc3)CCCCC2)CC1 | 13.2 |
| COc1cccc(OCc2cc(C(=O)NC(C)c3cnn(C)c3C)no2)c1 (stereo not shown) | -2.65 |
| Cc1ccc(C(=O)c2ccccc2C(=O)O)s1 | -1.28 |
| CC(=O)Nc1ccc(NC(=O)COC(=O)Cc2c[nH]c3ccccc23)cc1 | 10.2 |
| CC(C)Cn1c(N)c(C(=O)COC(=O)CCc2nc3ccccc3c(=O)[nH]2)c(=O)n(C)c1=O | -36 |
| CCOC(=O)N1CCN(C(=O)C2CCC(=O)N(Cc3ccc(Cl)cc3)C2)CC1 (stereo not shown) | -40.5 |
| COc1ccc(N2CCN(c3nc(Nc4ccc(C)c(F)c4)nc(N4CCCC4)n3)CC2)cc1 | 8.35 |
| COC(=O)C(C(=O)OC)C(C[N+](=O)[O-])c1ccc(OC)cc1 (stereo not shown) | -6.91 |
| COc1ccccc1C(C#N)c1cccc(Cl)n1 (stereo not shown) | 0.219 |
